The subject of the first test is CAMK4. To be noted: concentration: 1 μM, replicates: in singlicate; n = 1.
For `COc1cc2ncn(-c3cc(OCc4ccncc4Br)c(C(N)=O)s3)c2cc1OC` [GW854278], the “%Inh” value was 0%.

For the molecule `Cc1cc(Nc2nc(-c3cccc(C)n3)nc3ccccc23)ccn1` [GW872411], the “%Inh” value is given as 0%.

For the molecule `Cc1nnc(-c2ccc(C)c(-c3ccc(C(=O)O)cc3)c2)o1` [GW608005], the “%Inh” value worked out at 0%.

Turning to `COc1cc(Nc2ccnc3ccc(C(F)(F)F)cc23)cc(OC)c1OC` [GW577382], the “%Inh” value turned out to be 10%.

As for `FC(F)(F)c1ccc(-c2ncn(CCCN3CCOCC3)c2-c2ccncc2)cc1` [SB-217780], the “%Inh” value came out at 14%.

With `Cl.c1ccc(Cn2cnc3cc(Nc4ncnc5ccccc45)ccc32)cc1` [GW272142], the “%Inh” value came out at 0%.

As for `Cc1ccc(-c2ccc3c(ccc4sc5c(c43)NC[C@@H](C)N=C5N(C)C)n2)cn1`, the “%Inh” value is 20%.

For the molecule `Cl.NS(=O)(=O)c1cccc(Nc2cc(-c3ccc(F)cc3)n[nH]2)c1` [GW824645], the “%Inh” value is given as 2%.

As for `CCc1ccc(-c2ccc3c(c2)-c2nn(C)cc2S(=O)(=O)N3C)cc1`, the “%Inh” value came out at 0%.

Consider `O=C(Nc1ccc2c(c1)OCO2)NC1CCN(c2ccnc(NCc3ccc(F)cc3)n2)CC1` [GSK1379859], for which the “%Inh” value came to 0%.

On to `Cc1nc(N(C)[C@H]2CN(C(=O)CC#N)CC[C@H]2C)c2cc[nH]c2n1`, for which the “%Inh” value was 6%.

Take `CCCC(=O)Nc1n[nH]c2ncc(-c3cccc4ccccc34)cc12` [SB-642057]: the “%Inh” value was found to be 22%.

`COC(=O)c1c(-c2ccccc2)c2cc(C)ccc2c(=O)n1Cc1ccccc1`: the “%Inh” value is 0%.

Consider `Cc1ccc(Oc2ccc(Nc3ncnc4cc[nH]c34)cc2C)cn1`, for which the “%Inh” value was 0%.

For the molecule `COc1cc2ncn(-c3cc(OCCCc4ccccc4)c(C(N)=O)s3)c2cc1OC` [GSK205189], the “%Inh” value is 0%.

Take `O=C1NC(=O)C(c2ccccc2)=C1Nc1cccc(O)c1` [SB-390534]: the “%Inh” value is recorded as 0%.

For the molecule `CN1C(=O)C(Nc2ccccc2)=C(c2ccccc2)C1=O` [SB-300079], the “%Inh” value came out at 0%.

For the molecule `COc1ccc(-n2cnc3c(N)ncnc32)cc1` [SKF-97236], the “%Inh” value is given as 12%.

For the molecule `COc1ccc(Nc2nccc(N3CCC(NS(=O)(=O)c4ccc(NC(C)=O)cc4)C3)n2)cc1` (stereo not drawn) [GSK1379729], the “%Inh” value was 4%.

Regarding `Nc1ncnc2c1ncn2-c1cccc2ccccc12` [SKF-97184], the “%Inh” value is 38%.

Turning to `Nc1nc(-c2ccccc2F)c(-c2ccnc3ccccc23)s1` [GW560459], the “%Inh” value is recorded as 0%.

Regarding `CCc1nc(-c2cccc(C)c2)c(-c2ccncc2)s1`, the “%Inh” value is 0%.

Turning to `CCS(=O)c1ccc(-c2coc3ccc(-c4nnc(C)o4)cc23)cc1` (stereo not drawn), the “%Inh” value is given as 0%.

`O=c1cc(N2CCOCC2)nc2n(Cc3ccc(F)c(Cl)c3)ccn12` [GSK2297099]: the “%Inh” value came to 0%.

As for `COC(=O)c1c(-c2ccccc2)c2cc(Br)ccc2c(=O)n1Cc1ccc(NC(=O)CCC(=O)O)cc1`, the “%Inh” value came out at 0%.

Regarding `COc1cc2ncn(-c3cc(OCc4ccncc4)c(C(N)=O)s3)c2cc1OC` [GSK336313], the “%Inh” value is listed as 0%.

`CCn1c(-c2nonc2N)nc2ccccc21` [SB-693162/GW549034]: the “%Inh” value was determined as 0%.

Take `CCC(=O)c1c(-c2ccccc2)c2cc(Cl)ccc2c(=O)n1Cc1cc(S(C)(=O)=O)n(CC(N)=O)n1`: the “%Inh” value is recorded as 0%.

Take `O=C(Nc1n[nH]c2nc(-c3ccccc3)c(Cl)cc12)C1CC1` [SB-734909]: the “%Inh” value stood at 0%.

`COc1cccc(-n2cnc3c(N)ncnc32)c1` [SKF-97416]: the “%Inh” value is listed as 4%.

For `CCS(=O)(=O)c1ccc(OC)c(Nc2ncc(-c3ccc(F)cc3)o2)c1.Cl` [GW591947], the “%Inh” value is 0%.

Consider `COc1cc(OC)cc(-c2cc3cnc(N)nc3nc2NC(=O)NC(C)(C)C)c1`, for which the “%Inh” value is 0%.

Take `COc1cc2nccc(Nc3ccc(OCc4ccc(NC(C)=O)cc4)cc3)c2cc1OC.Cl` [GW440135]: the “%Inh” value came out at 0%.

In the case of `O=C(Nc1n[nH]c2cc(-c3ccccc3F)ccc12)C1CC1` [SB-733371], the “%Inh” value came to 0%.

In the case of `CN1C(=O)C(Nc2cc(Cl)c(O)c(Cl)c2)=C(c2ccc(Cl)cc2)C1=O` [SB-404321], the “%Inh” value worked out at 0%.

Take `C[C@@H]1CC[C@H](C(=O)NC2CCCCC2)CN1c1cc(-c2ccc3c(N)n[nH]c3c2)nc(N)n1` [GSK2291363]: the “%Inh” value turned out to be 0%.

The subject of a further test is CAMKK1. To be noted: concentration: 1 μM, replicates: in singlicate; n = 1.
As for `COc1cc2ncn(-c3cc(OCc4ccncc4Br)c(C(N)=O)s3)c2cc1OC` [GW854278], the “%Inh” value is recorded as 15%.

In the case of `Cc1cc(Nc2nc(-c3cccc(C)n3)nc3ccccc23)ccn1` [GW872411], the “%Inh” value is listed as 0%.

For the molecule `Cc1nnc(-c2ccc(C)c(-c3ccc(C(=O)O)cc3)c2)o1` [GW608005], the “%Inh” value was determined as 7%.

As for `COc1cc(Nc2ccnc3ccc(C(F)(F)F)cc23)cc(OC)c1OC` [GW577382], the “%Inh” value came to 15%.

For the molecule `FC(F)(F)c1ccc(-c2ncn(CCCN3CCOCC3)c2-c2ccncc2)cc1` [SB-217780], the “%Inh” value was found to be 11%.

For the molecule `Cl.c1ccc(Cn2cnc3cc(Nc4ncnc5ccccc45)ccc32)cc1` [GW272142], the “%Inh” value is 9%.

As to `Cc1ccc(-c2ccc3c(ccc4sc5c(c43)NC[C@@H](C)N=C5N(C)C)n2)cn1`, the “%Inh” value was 0%.

Take `Cl.NS(=O)(=O)c1cccc(Nc2cc(-c3ccc(F)cc3)n[nH]2)c1` [GW824645]: the “%Inh” value worked out at 0%.

Consider `CCc1ccc(-c2ccc3c(c2)-c2nn(C)cc2S(=O)(=O)N3C)cc1`, for which the “%Inh” value is on record as 22%.

Regarding `O=C(Nc1ccc2c(c1)OCO2)NC1CCN(c2ccnc(NCc3ccc(F)cc3)n2)CC1` [GSK1379859], the “%Inh” value is 0%.

On to `Cc1nc(N(C)[C@H]2CN(C(=O)CC#N)CC[C@H]2C)c2cc[nH]c2n1`, for which the “%Inh” value came to 7%.

Consider `CCCC(=O)Nc1n[nH]c2ncc(-c3cccc4ccccc34)cc12` [SB-642057], for which the “%Inh” value is 20%.

For `COC(=O)c1c(-c2ccccc2)c2cc(C)ccc2c(=O)n1Cc1ccccc1`, the “%Inh” value is 0%.

For `Cc1ccc(Oc2ccc(Nc3ncnc4cc[nH]c34)cc2C)cn1`, the “%Inh” value is reported as 9%.

In the case of `COc1cc2ncn(-c3cc(OCCCc4ccccc4)c(C(N)=O)s3)c2cc1OC` [GSK205189], the “%Inh” value was found to be 3%.

For `O=C1NC(=O)C(c2ccccc2)=C1Nc1cccc(O)c1` [SB-390534], the “%Inh” value turned out to be 0%.

On to `CN1C(=O)C(Nc2ccccc2)=C(c2ccccc2)C1=O` [SB-300079], for which the “%Inh” value is listed as 0%.

On to `COc1ccc(-n2cnc3c(N)ncnc32)cc1` [SKF-97236], for which the “%Inh” value is on record as 0%.

As for `COc1ccc(Nc2nccc(N3CCC(NS(=O)(=O)c4ccc(NC(C)=O)cc4)C3)n2)cc1` (stereo not drawn) [GSK1379729], the “%Inh” value was found to be 12%.

On to `Nc1ncnc2c1ncn2-c1cccc2ccccc12` [SKF-97184], for which the “%Inh” value turned out to be 0%.

With `Nc1nc(-c2ccccc2F)c(-c2ccnc3ccccc23)s1` [GW560459], the “%Inh” value was 10%.

In the case of `CCc1nc(-c2cccc(C)c2)c(-c2ccncc2)s1`, the “%Inh” value turned out to be 0%.

As for `CCS(=O)c1ccc(-c2coc3ccc(-c4nnc(C)o4)cc23)cc1` (stereo not drawn), the “%Inh” value is 0%.

As to `O=c1cc(N2CCOCC2)nc2n(Cc3ccc(F)c(Cl)c3)ccn12` [GSK2297099], the “%Inh” value is 28%.

Take `COC(=O)c1c(-c2ccccc2)c2cc(Br)ccc2c(=O)n1Cc1ccc(NC(=O)CCC(=O)O)cc1`: the “%Inh” value is listed as 0%.

In the case of `COc1cc2ncn(-c3cc(OCc4ccncc4)c(C(N)=O)s3)c2cc1OC` [GSK336313], the “%Inh” value came to 0%.

For the molecule `CCn1c(-c2nonc2N)nc2ccccc21` [SB-693162/GW549034], the “%Inh” value came to 9%.

In the case of `CCC(=O)c1c(-c2ccccc2)c2cc(Cl)ccc2c(=O)n1Cc1cc(S(C)(=O)=O)n(CC(N)=O)n1`, the “%Inh” value is 0%.

For the molecule `O=C(Nc1n[nH]c2nc(-c3ccccc3)c(Cl)cc12)C1CC1` [SB-734909], the “%Inh” value is 0%.

For `COc1cccc(-n2cnc3c(N)ncnc32)c1` [SKF-97416], the “%Inh” value was found to be 4%.

With `CCS(=O)(=O)c1ccc(OC)c(Nc2ncc(-c3ccc(F)cc3)o2)c1.Cl` [GW591947], the “%Inh” value stood at 1%.

As to `COc1cc(OC)cc(-c2cc3cnc(N)nc3nc2NC(=O)NC(C)(C)C)c1`, the “%Inh” value was determined as 16%.

As to `COc1cc2nccc(Nc3ccc(OCc4ccc(NC(C)=O)cc4)cc3)c2cc1OC.Cl` [GW440135], the “%Inh” value is 11%.

`O=C(Nc1n[nH]c2cc(-c3ccccc3F)ccc12)C1CC1` [SB-733371]: the “%Inh” value came to 0%.

In the case of `CN1C(=O)C(Nc2cc(Cl)c(O)c(Cl)c2)=C(c2ccc(Cl)cc2)C1=O` [SB-404321], the “%Inh” value is 0%.

With `C[C@@H]1CC[C@H](C(=O)NC2CCCCC2)CN1c1cc(-c2ccc3c(N)n[nH]c3c2)nc(N)n1` [GSK2291363], the “%Inh” value stood at 24%.
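Further: KINOMEscan kinase panel screen.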
